# Source: PubChem BioAssay AID2546 (National Center for Advancing Translational Sciences (NCATS), 2010)
# About 11,000 (3.5%) of roughly 310,000 compounds were called active. Inconclusive results (about 8%) are left out. Shown is part of a subset that was picked to be rich in actives. Unmarked numbers belong to inactive results. Calls follow the shape of the dose curve; as a rule, active = well fitted inhibition curve with a large enough effect; inconclusive = small, poorly fitted or top-dose-only effect, or effect the other way; inactive = flat fitted curve, though single readings scatter.
# Test: VP16 counterscreen qHTS for inhibitors of ROR gamma transcriptional activity;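 also: Gal4-VP16 expression switched on by copper sulfate through the metallothionein promoter; nearly all actives have a fitted effect of over 50% in size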
# Conditions: Drosophila S2 Gal4-VP16 UAS-luciferase, luminescence, 20 h; series mostly up to 53.6 µM; activity, negative = inhibition: at the top concentration
# % is scaled to controls: 0 for no effect and ±100 for the full control effect; potency is read from the fitted curve at half-maximal effect.
SMILES,"activity, negative = inhibition",Potency
COc1cc(OC)nc(S(C)(=O)=O)n1,-27.7% (inactive),–
COc1cccc(/C=C2\C=C(c3ccc(C)cc3)OC2=O)c1OC(C)=O,-6.1% (inactive),–
N#CCC(=O)NC1CCC(CC2CCC(NC(=O)CC#N)CC2)CC1 (configuration not stated),-5.43% (inactive),–
CC1CN(C(=O)CCC(=O)NCCCN2CCC(Cc3ccccc3)CC2)c2cc(Cl)ccc2O1 (configuration not stated),-15.4% (inactive),–
Cc1ccc(C(=O)NC23CC4CC(CC(C4)C2)C3)c(Cl)c1,23.1% (inactive),–
COc1cccc(C(=O)N/N=C(\C)c2cccc(NC(=O)c3ccc(F)cc3)c2)c1OC,-3.24% (inactive),–
Cc1cc(=O)[nH]c(N/N=C/c2ccc3c(c2)OCCO3)n1,-22.2% (inactive),–
CCC(C(=O)NCc1cccnc1)n1nc(C)c2sc3ccccc3c2c1=O (configuration not stated),-10.1% (inactive),–
CCOC(=O)CN/C=C(\C#N)c1ccc(F)cc1,-4.69% [at 10 µM],–
CSc1ncc(C(=O)Nc2ccc(C)cc2C)c(C)n1,-4.09% (inactive),–
COc1ccccc1Cc1nc(-c2ccc(C)cc2)no1,4.89% (inactive),–
COC(=O)CSc1nnc(NC(=O)CCc2ccccc2)s1,-9.32% (inactive),–
COc1cc(/C=N/O)ccc1OCc1ccc([N+](=O)[O-])cc1,-14.8% (inactive),–
CCOC(=O)c1c(C)nc(-c2ccccc2)nc1NC(=O)C(C)C,17% (inactive),–
Cc1cc(-c2nnc(SCC(=O)Nc3ccc(S(N)(=O)=O)cc3)n2N)n[nH]1,-11.2% (inactive),–
O=C(c1cc(-c2ccc(O)cc2)on1)N1CCOCC1,-27.7% (inactive),–
CCc1ccc2c(c1)C(c1ccc([N+](=O)[O-])cc1)=NNC(c1ccccc1)=N2,20.7% (inactive),–
Cn1nccc1/C=N\NC(=O)c1ccc(Cl)cc1,-8.81% (inactive),–
COc1ccc(Oc2ncc3nc(C)c(=O)n(-c4ccccc4)c3n2)cc1,4.94% (inactive),–
COc1ccc(N2CCC(CNC(=S)Nc3c(C)cccc3C)C2)cc1 (configuration not stated),–,2.24 µM (active)
N#C/C(=C(/O)COC(=O)COc1ccc(Cl)cc1)c1nc2ccccc2[nH]1,–,12.6 µM (active)
S=c1[nH]nc(-c2cc(-c3ccsc3)n[nH]2)n1-c1ccccc1,-4.8% (inactive),–
COc1ccccc1CN1CCN(C(c2ccccc2)c2ccccc2)CC1,-11.1% (inactive),–
CC(=O)c1nn(-c2cccc(C(F)(F)F)c2)c(=O)[nH]c1=O,6.04% (inactive),–
CC(C)(O)C#Cc1ccc(CN2CCC(CO)(CCc3ccccc3)CC2)cc1,-11% (inactive),–
O=C(/C(=C/c1cccc(Cl)c1)c1nc2ccccc2[nH]1)c1ccccc1,–,12.6 µM (active)

SMILES,"activity, negative = inhibition",Potency
O=[N+]([O-])c1ccc(O)c(/C=N/Nc2ccccc2[N+](=O)[O-])c1,-15% (inactive),–
COc1cc(C(=O)NCc2nnc(SCC(=O)c3ccc(Cl)cc3)o2)cc(OC)c1OC,-6.58% (inactive),–
Cc1ccccc1CN1CCNC(=O)C1CC(=O)NCCC1=CCCCC1 (configuration not stated),1.67% (inactive),–
O=C(CNC(=O)C1COc2ccccc2O1)N/N=C/c1cc(Br)c(O)c(Br)c1 (configuration not stated),-0.0094% (inactive),–
COc1ccc(CCNC(=O)c2cnc(Cl)c(Cl)c2)cc1,-1.08% (inactive),–
CCOc1ccccc1-c1cc(C(=O)N/N=C(\C)c2cccnc2)c2ccccc2n1,-21% (inactive),–
Cc1ccc(-n2c(-c3ccc(Cl)cc3)n[nH]c2=S)cc1,–,2.51 µM (active)
Cc1ccc(C(=O)COC(=O)CCN2C(=O)C3C4CCC(C4)C3C2=O)cc1C (configuration not stated),6.49% (inactive),–
O=C(N/C(=C\c1ccc([N+](=O)[O-])cc1)C(=O)N1CCOCC1)c1cccc(Br)c1,-11.1% (inactive),–
CS(=O)(=O)c1sc(C(=O)NC(=S)Nc2ccc(OC(F)(F)F)cc2)c2c1C=CCC2,–,11.2 µM (active)
N#CC(C#N)=CN=c1ccn(Cc2ccc(Cl)cc2Cl)cc1,-4.82% (inactive),–
CCOC(=O)c1c(C)[nH]c(C)c1S(=O)(=O)N(C)CC(=O)Nc1ccccc1C,0% (inactive),–
Cc1cc(C)c2c(n1)nn1c(-n3ccnc3)cc(C)nc21,–,15.8 µM (active)
COc1cccc(N2C(=O)CN(Cc3ccccc3)C2=S)c1,-3.18% (inactive),–
C=CCn1c(=S)[nH]c2scc(-c3ccco3)c2c1=O,–,7.94 µM (active)
Cc1ccc(NC(=O)Nc2cccnc2)cc1,-10.8% (inactive),–
Cc1ccccc1NC(=S)NC(=O)Cc1ccc(Cl)cc1,–,7.08 µM (active)
COc1ccc(C(CNC(=O)COc2ccccc2OC)N2CCCCC2)cc1 (configuration not stated),-0.743% (inactive),–
Fc1ccccc1/C=C1\CCCC2=C1Nc1ncnn1C2c1ccccc1F (configuration not stated),–,3.98 µM (active)
CC1CCCN(S(=O)(=O)c2ccc(C(=O)Nc3nnc(-c4ccncc4)o3)cc2)C1 (configuration not stated),-10.1% (inactive),–
Cc1nnc(SCC(N)=O)n1CC1CCCO1 (configuration not stated),3.36% (inactive),–
COc1cc(/C=N/Nc2nc3ccccc3s2)ccc1O,-5.9% (inactive),–
CC1CCN(C(=O)c2ccccc2NC(=O)Cc2ccccc2)CC1,24.1% (inactive),–
CCCN1CCC(=O)N(C(CSc2ccc(OC)cc2)Cc2ccccc2)CC1 (configuration not stated),5.75% (inactive),–
CCOC(=O)C1=C(C)Nc2nc3ccccc3n2C1c1cccs1 (configuration not stated),–,5.01 µM (active)
NC(=O)c1cc(S(=O)(=O)N2CCCC2)ccc1OCc1ccc(F)cc1,3.21% (inactive),–
